Source: PMC7862700, “An all-to-all approach to the identification of sequence-specific readers for epigenetic DNA modifications on cytosine”

Assays:
Assay in all cases: DAPPL (digital affinity profiling via proximity ligation, sequencing); 10 mM Tris-HCl pH 7.5, 50 mM NaCl, 1 mM DTT, 4% glycerol, room temperature, 30 min; GST-TFs on glutathione beads, 16-mer random dsDNA library, 0.1% formaldehyde crosslink after washing; high values mean tight binding
Conditions in all cases: protein: recombinant; tags: N-terminal GST; dsDNA, one strand shown
FLI1 = molecular target: T1, FLI1 (Homo sapiens, UniProt Q01543 1-452)
T1 sequence: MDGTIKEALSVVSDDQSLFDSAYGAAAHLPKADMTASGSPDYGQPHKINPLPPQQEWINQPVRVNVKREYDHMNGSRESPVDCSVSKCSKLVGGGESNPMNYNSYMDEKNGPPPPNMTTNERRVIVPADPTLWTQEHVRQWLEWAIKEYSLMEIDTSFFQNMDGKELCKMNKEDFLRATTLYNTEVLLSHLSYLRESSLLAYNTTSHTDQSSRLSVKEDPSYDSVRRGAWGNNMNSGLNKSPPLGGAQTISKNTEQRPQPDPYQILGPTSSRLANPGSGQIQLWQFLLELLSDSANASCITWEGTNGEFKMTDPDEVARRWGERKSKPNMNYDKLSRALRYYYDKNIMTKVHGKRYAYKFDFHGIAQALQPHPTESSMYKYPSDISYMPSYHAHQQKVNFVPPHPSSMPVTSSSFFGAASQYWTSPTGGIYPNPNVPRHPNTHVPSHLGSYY
Procedure, shortened: (§1)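 The binding signal reported is, for every hexamer, its read frequency for a factor over its read frequency for the tag-only sample. Reads came from pools of yeast-expressed, GST-fused human transcription factors on glutathione beads, barcoded with DNA and mixed with that sample, which were incubated with 200 nmole of a random double-stranded 16-mer DNA library in Tris/NaCl/DTT/glycerol buffer at room temperature for 30 min. After washing, the pools were crosslinked with 0.1% formaldehyde, proximity-ligated with BsaI/T4 ligase for 1 h at 37 °C, PCR-amplified and sequenced on an Illumina NextSeq500.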

ELK1 = molecular target: T2, ELK1 (Homo sapiens, UniProt P19419 1-428)
T2 sequence: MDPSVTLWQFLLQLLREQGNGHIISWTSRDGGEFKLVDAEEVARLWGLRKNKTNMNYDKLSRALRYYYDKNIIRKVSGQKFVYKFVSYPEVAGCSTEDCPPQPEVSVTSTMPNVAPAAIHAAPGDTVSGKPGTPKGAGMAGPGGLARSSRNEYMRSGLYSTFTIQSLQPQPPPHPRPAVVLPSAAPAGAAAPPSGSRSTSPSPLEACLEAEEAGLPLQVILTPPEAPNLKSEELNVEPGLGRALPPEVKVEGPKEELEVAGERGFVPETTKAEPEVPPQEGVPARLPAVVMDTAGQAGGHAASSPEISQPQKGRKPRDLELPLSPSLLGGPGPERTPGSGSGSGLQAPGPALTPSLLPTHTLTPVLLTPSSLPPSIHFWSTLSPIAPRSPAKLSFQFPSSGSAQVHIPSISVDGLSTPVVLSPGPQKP
Procedure, shortened: as §1

GABPA = molecular target: T3, GABPA (Homo sapiens, UniProt Q06546 1-454)
T3 sequence: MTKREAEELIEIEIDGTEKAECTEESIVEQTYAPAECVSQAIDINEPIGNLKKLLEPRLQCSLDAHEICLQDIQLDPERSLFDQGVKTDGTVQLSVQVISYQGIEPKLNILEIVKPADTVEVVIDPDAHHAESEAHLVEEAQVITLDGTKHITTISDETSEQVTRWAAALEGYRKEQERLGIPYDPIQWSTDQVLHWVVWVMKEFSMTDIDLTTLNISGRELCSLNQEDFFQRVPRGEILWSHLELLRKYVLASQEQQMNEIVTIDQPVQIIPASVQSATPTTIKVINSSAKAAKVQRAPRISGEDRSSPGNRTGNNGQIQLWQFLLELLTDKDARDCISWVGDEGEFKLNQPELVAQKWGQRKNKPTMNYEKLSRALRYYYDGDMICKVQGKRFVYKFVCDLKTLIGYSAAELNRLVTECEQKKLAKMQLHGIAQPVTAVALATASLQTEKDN
Procedure, shortened: as §1

ERG = molecular target: T4, ERG (Homo sapiens, UniProt P11308 1-479)
T4 sequence: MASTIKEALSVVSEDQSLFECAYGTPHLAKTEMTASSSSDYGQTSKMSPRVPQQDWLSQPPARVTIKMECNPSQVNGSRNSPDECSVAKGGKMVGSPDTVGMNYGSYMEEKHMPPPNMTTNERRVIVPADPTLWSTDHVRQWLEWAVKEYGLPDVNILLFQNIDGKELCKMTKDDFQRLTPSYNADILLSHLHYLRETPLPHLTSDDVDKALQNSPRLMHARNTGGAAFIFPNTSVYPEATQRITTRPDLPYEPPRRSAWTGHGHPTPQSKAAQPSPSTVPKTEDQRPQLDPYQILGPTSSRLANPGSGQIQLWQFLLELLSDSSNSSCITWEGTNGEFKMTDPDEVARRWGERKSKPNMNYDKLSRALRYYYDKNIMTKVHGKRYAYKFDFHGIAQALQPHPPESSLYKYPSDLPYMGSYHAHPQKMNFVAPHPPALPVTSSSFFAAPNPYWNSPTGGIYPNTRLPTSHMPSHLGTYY
Procedure, shortened: as §1

ELF1 = ELF1 (Homo sapiens, UniProt P32519 1-619)
Procedure, shortened: as §1

EHF = molecular target: T5, EHF (Homo sapiens, UniProt Q9NZC4 1-300)
T5 sequence: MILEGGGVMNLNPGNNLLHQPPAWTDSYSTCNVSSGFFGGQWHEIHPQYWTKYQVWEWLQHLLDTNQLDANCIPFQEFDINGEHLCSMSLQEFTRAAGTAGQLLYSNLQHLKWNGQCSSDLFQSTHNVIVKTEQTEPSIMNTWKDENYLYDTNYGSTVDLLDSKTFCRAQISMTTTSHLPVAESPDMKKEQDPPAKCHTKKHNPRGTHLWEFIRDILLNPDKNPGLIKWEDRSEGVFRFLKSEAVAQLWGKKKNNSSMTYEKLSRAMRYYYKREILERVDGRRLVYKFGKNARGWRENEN
Procedure, shortened: as §1

SPI1 = SPI1 (Homo sapiens, UniProt P17947 1-270)
Procedure, shortened: as §1

SPIB = SPIB (Homo sapiens, UniProt Q01892 1-262)
Procedure, shortened: as §1

ELK3 = molecular target: T6, ELK3 (Homo sapiens, UniProt P41970 1-407)
T6 sequence: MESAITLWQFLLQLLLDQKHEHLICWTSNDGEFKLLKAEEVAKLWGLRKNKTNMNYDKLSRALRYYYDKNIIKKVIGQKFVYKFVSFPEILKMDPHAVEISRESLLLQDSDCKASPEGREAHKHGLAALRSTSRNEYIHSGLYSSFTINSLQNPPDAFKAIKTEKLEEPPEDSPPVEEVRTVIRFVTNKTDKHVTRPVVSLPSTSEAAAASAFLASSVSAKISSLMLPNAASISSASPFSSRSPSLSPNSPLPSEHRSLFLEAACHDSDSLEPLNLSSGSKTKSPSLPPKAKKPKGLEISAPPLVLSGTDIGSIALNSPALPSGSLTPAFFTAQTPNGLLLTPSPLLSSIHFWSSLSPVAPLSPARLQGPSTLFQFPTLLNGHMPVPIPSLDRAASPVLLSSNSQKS
Procedure, shortened: as §1

FEV = molecular target: T7, FEV (Homo sapiens, UniProt Q99581 1-238)
T7 sequence: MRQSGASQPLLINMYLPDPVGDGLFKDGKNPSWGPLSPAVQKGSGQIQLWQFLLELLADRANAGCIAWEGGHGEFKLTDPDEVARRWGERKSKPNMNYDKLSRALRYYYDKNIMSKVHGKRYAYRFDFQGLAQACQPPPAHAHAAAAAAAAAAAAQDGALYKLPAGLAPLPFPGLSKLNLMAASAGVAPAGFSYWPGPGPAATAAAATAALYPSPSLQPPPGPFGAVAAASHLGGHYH
Procedure, shortened: as §1

ETV5 = ETV5 (Homo sapiens, UniProt P41161 1-510)
Procedure, shortened: as §1

SPIC = molecular target: T8, SPIC (Homo sapiens, UniProt Q8N5J4 1-248)
T8 sequence: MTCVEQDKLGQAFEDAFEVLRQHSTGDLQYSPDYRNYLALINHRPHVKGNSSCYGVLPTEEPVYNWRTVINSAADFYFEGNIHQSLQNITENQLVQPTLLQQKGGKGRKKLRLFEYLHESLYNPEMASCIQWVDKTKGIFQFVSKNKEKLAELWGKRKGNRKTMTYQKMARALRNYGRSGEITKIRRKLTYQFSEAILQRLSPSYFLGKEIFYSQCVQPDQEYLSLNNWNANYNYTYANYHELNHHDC
Procedure, shortened: as §1

ELF4 = ELF4 (Homo sapiens, UniProt Q99607 1-663)
Procedure, shortened: as §1

ERF = molecular target: T9, ERF (Homo sapiens, UniProt P50548 1-548)
T9 sequence: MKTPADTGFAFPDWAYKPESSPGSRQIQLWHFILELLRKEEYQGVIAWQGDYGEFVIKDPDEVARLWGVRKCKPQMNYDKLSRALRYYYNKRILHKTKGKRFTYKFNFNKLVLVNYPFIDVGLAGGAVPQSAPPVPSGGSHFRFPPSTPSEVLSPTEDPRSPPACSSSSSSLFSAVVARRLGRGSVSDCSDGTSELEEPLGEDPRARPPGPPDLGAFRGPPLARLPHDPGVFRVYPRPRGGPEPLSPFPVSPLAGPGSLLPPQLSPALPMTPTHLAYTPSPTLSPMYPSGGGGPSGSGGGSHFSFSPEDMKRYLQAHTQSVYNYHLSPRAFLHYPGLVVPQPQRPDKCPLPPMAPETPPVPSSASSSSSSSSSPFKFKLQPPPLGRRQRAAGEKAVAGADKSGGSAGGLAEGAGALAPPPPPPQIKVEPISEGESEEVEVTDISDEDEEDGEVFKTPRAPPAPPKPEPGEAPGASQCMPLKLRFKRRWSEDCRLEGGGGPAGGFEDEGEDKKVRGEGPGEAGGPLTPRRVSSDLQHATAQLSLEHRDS
Procedure, shortened: as §1

ETV3L = molecular target: T10, ETV3L (Homo sapiens, UniProt Q6ZN32 1-361)
T10 sequence: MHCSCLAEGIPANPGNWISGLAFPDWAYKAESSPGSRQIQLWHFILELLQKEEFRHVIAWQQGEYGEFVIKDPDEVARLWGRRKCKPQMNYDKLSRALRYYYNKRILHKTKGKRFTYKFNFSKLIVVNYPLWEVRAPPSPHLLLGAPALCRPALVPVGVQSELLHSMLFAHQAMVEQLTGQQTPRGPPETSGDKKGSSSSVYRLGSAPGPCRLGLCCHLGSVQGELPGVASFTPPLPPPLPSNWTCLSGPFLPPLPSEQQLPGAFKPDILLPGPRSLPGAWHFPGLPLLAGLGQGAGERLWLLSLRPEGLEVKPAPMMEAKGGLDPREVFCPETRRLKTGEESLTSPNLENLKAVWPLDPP
Procedure, shortened: as §1

ETS2 = molecular target: T11, ETS2 (Homo sapiens, UniProt P15036 1-469)
T11 sequence: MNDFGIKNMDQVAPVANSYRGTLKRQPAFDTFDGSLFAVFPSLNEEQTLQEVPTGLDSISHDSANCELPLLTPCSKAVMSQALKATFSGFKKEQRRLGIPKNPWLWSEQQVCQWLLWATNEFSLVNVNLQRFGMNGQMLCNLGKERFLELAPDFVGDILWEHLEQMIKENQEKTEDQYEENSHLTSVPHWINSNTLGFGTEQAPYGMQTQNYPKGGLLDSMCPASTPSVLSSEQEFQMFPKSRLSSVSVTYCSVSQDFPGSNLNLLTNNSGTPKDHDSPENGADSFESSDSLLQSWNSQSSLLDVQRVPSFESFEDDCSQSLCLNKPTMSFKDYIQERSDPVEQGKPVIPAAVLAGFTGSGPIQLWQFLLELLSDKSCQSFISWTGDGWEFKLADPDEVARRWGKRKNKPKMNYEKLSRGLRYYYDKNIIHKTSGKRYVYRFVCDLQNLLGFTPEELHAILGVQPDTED
Procedure, shortened: as §1

SPDEF = molecular target: T12, SPDEF (Homo sapiens, UniProt O95238 1-335)
T12 sequence: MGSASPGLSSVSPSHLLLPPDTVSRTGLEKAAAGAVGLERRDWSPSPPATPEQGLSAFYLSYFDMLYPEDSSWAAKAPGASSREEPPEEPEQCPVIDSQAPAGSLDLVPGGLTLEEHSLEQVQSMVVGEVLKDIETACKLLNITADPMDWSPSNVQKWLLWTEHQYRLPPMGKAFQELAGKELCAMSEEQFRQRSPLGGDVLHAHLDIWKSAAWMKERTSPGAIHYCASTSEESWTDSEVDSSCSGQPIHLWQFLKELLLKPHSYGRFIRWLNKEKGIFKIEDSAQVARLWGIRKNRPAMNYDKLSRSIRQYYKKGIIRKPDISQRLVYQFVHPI
Procedure, shortened: as §1

ETV3 = molecular target: T13, ETV3 (Homo sapiens, UniProt P41162-2 1-143)
T13 sequence: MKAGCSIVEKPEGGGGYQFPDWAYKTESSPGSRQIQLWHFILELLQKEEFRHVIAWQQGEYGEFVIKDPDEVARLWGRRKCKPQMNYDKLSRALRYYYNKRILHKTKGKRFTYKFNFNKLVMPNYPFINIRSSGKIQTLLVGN
Procedure, shortened: as §1

Chain of ETV5 (P41161 whole entry): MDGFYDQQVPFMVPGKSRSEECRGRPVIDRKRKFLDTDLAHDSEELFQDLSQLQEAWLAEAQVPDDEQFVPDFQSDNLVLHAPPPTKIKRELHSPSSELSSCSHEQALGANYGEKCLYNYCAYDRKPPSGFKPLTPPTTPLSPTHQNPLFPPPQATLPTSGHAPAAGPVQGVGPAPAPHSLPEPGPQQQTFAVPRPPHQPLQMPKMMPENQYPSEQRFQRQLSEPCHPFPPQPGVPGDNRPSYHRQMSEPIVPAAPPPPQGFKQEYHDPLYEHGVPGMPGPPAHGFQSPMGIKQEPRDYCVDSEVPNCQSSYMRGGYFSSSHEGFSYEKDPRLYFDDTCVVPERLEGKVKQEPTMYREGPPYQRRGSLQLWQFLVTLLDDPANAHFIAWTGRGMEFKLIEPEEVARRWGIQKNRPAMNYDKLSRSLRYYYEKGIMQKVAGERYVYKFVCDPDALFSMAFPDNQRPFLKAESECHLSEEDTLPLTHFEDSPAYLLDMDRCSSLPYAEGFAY
Chain of ELF1 (P32519 whole entry): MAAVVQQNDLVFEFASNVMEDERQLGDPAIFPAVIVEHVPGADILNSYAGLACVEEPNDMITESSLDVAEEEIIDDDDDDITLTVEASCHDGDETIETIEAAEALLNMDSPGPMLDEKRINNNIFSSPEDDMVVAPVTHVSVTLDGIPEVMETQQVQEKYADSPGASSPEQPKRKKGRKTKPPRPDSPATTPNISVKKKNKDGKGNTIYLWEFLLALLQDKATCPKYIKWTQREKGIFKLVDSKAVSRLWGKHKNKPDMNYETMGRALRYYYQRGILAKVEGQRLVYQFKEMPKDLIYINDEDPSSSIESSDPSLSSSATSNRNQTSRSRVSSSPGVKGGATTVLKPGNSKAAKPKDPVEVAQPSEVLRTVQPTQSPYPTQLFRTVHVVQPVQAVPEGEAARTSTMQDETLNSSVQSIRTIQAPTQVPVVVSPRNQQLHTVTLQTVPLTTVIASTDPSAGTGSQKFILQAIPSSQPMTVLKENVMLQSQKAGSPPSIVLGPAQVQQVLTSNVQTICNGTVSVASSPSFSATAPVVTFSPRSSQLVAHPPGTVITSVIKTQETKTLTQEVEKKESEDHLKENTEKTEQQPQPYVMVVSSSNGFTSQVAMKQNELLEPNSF
Chain of SPIB (Q01892 whole entry): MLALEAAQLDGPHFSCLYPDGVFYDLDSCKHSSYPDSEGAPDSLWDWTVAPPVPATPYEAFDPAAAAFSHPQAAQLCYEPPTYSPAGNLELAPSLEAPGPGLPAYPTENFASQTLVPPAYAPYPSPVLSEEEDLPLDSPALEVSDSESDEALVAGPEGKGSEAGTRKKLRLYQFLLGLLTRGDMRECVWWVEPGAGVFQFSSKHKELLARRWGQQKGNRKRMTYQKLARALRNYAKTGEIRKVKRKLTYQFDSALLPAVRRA
Chain of ELF4 (Q99607 whole entry): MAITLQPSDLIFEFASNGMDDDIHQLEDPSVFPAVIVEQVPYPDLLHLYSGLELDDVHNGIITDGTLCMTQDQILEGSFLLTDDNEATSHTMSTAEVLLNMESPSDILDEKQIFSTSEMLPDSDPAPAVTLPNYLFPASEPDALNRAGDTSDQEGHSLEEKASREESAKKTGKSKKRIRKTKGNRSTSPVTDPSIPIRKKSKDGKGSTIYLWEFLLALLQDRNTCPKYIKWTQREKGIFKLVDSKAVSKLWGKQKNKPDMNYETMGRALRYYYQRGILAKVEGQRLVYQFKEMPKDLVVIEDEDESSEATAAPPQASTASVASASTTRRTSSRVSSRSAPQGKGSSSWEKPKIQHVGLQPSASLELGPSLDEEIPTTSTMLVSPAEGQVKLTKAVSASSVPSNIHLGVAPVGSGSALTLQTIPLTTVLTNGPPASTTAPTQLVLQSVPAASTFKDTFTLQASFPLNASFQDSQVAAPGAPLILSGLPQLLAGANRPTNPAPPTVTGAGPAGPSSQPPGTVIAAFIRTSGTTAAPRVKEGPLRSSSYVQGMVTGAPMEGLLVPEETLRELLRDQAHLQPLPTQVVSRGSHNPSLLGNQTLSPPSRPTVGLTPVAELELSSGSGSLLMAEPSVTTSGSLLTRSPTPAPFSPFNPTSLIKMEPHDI

GTCTTG
binding signal (FLI1): 1.02 fold enrichment (6-mer frequency, TF over GST control) | binding signal (ELK1): 1.02 fold enrichment (6-mer frequency, TF over GST control) | binding signal (GABPA): 1.11 fold enrichment (6-mer frequency, TF over GST control) | binding signal (ERG): 1.05 fold enrichment (6-mer frequency, TF over GST control) | binding signal (ELF1): 1 fold enrichment (6-mer frequency, TF over GST control) | binding signal (EHF): 1.09 fold enrichment (6-mer frequency, TF over GST control) | binding signal (SPI1): 1.01 fold enrichment (6-mer frequency, TF over GST control) | binding signal (SPIB): 1.04 fold enrichment (6-mer frequency, TF over GST control) | binding signal (ELK3): 1.17 fold enrichment (6-mer frequency, TF over GST control) | binding signal (FEV): 1.01 fold enrichment (6-mer frequency, TF over GST control) | binding signal (ETV5): 1.01 fold enrichment (6-mer frequency, TF over GST control) | binding signal (SPIC): 1.11 fold enrichment (6-mer frequency, TF over GST control) | binding signal (ELF4): 1.06 fold enrichment (6-mer frequency, TF over GST control) | binding signal (ERF): 1.15 fold enrichment (6-mer frequency, TF over GST control) | binding signal (ETV3L): 1.04 fold enrichment (6-mer frequency, TF over GST control) | binding signal (ETS2): 1 fold enrichment (6-mer frequency, TF over GST control) | binding signal (SPDEF): 1.05 fold enrichment (6-mer frequency, TF over GST control) | binding signal (ETV3): 1 fold enrichment (6-mer frequency, TF over GST control)
